Data as given in PubChem BioAssay (NCATS).
Several values for one entry are separate records, joined by “and”; a condition that tells them apart may be missing. Equal entries are not always repeated. Results filed as inconclusive are left out. Where a structure was tested more than once in an assay, its records may differ in their call. Activity calls are given as the source filed them. Unless noted, calls follow the shape of the dose curve; as a rule, active = well fitted curve in the direction sought with a large enough effect; inconclusive = small, poorly fitted or top-dose-only effect, or another doubt; inactive = no such curve, though single readings can be large; an effect the other way counts as inactive or inconclusive.

Assays:
[1] = Cell Viability - BJ (AID 421; calls by dose curve;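 also: potency is read from the fitted curve at half-maximal effect; cells exposed to compound for 40 hours at 37 °C before readout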); details: BJ fibroblast viability, qHTS
In short: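 Cytotoxicity in human BJ foreskin fibroblasts is scored as loss of cellular ATP after a 40-hour exposure, measured by luciferase luminescence. Controls are DMSO and 100 uM tamoxifen.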

[2] = Cell Viability - HepG2 (AID 433; calls by dose curve;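 also: potency is read from the fitted curve at half-maximal effect; cells exposed to compound for 40 hours; potency for ATP loss meaning cytotoxicity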); details: qHTS
In short: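 In this qHTS format, a 40 h, 37 °C compound incubation of HepG2 cells in complete medium precedes a 20 min CellTiter-Glo step at room temperature. Tamoxifen and doxorubicin serve as positive controls; Hill-equation fits yield AC50.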

[3] = Cell Viability - HUV-EC-C (AID 542); details: HUV-EC-C endothelial cell viability, qHTS; series mostly up to 92.2 µM;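 also: cells exposed to compound for 40 hours; % is scaled to controls: 0 for no effect and ±100 for the full control effect; nearly all actives have a fitted effect of over 35% in size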
In short: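 CellTiter-Glo luminescence measured ATP loss in HUV-EC-C cells (1000/well) after 40 hr compound exposure at 37 °C, in complete culture medium. Concentration-response data were Hill-fitted to give AC50.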

[4] = Cell Viability - Mesenchymal (AID 546); details: mesenchymal cells viability, qHTS; activity change, negative = cytotoxicity: at 91.7 µM (top of the series);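 also: cells exposed to compound for 40 hours before reading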
In short: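 CellTiter-Glo luminescence (intracellular ATP, 20 min room temperature) after 40 hr compound exposure at 37 °C of 1000 glomerulus-derived human kidney mesenchymal cells/well; AC50 values obtained by fitting qHTS concentration-response data to the Hill equation.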

[5] = Cellular Toxicity (caspase-3) Jurkat (AID 655); details: Jurkat caspase-3 activation, luminescence; caspase-3 activation: at 92.2 µM (top of the series), DMSO = 0%, tamoxifen = 100%;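 also: cells exposed to compound for 16 h at 37 °C before reading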
In short: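 qHTS in human Jurkat T-cell leukemia line: 16 hr compound treatment at 37 °C, caspase-3/7 activity measured by Caspase-Glo luminescence. AC50 derived from Hill equation.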

[6] = Cellular Toxicity (caspase-3) NIH 3T3 (AID 666); details: NIH 3T3 caspase-3 activation, apoptosis/toxicity, 0% DMSO, 100% is 100 µM tamoxifen; series mostly up to 92.2 µM;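 also: caspase signal read after 16 h compound exposure; 0% = DMSO basal and 100% = 100 µM tamoxifen stimulation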
In short: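 Caspase-Glo 3/7 luminescence reported caspase activation in 1000 NIH 3T3 cells/well after 16 h compound exposure at 37 C. DMSO set basal and 100 uM tamoxifen set 100% stimulation; concentration-response modeled with the Hill equation for AC50.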

[7] = Cell Viability - LYMP1-002 - Assay at 16 hr (AID 948); details: LYMP1-002 lymphoblastoid cell viability; series mostly up to 92.2 µM;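 also: 0% = DMSO alone and full effect = 92 µM tetraoctylammonium bromide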
In short: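 In this qHTS, lymphoblastoid LYMP1-002 cells (human) receive compounds for 16 hr at 37 C. Viability is taken from CellTiter-Glo ATP luminescence, and AC50 derives from standard Hill fits.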

[8] = MultiTox-Fluor Cytotoxicity Assay - LYMP1-002 - Live Cells (AID 955); details: LYMP1-002 lymphoblastoid live-cell protease fluorescence viability; series mostly up to 46.1 µM;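 also: cells exposed to compound for 16 hours; % is scaled to controls: 0 for no effect and ±100 for the full control effect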
In short: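 After 16 h compound exposure at 37 C, live LYMP1-002 lymphoblastoid cells (2500/well) were quantified by cleavage of cell-permeant GF-AFC substrate, read at 405/510 nm after 60 min. Concentration-response fitted with Hill equation for AC50.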

[9] = Cell Viability - LYMP2-011 (AID 969); details: LYMP2-011 lymphoblastoid cells viability; series mostly up to 92.2 µM;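 also: 0% = DMSO only and full inhibition = 92 µM tetraoctylammonium bromide; nearly all actives have a fitted effect of over 60% in size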
In short: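 Cytotoxicity qHTS with ATP content as read-out: lymphoblastoid cells (2500/well) exposed to compound for 24 h at 37 C, then luciferase luminescence measured. Concentration-response data fitted with the standard Hill equation to give AC50.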

[10] = Cell Viability - LYMP2-013 (AID 970); details: LYMP2-013 lymphoblastoid cells viability; series mostly up to 92.2 µM;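 also: 0% = DMSO only and full inhibition = tetraoctylammonium bromide control; nearly all actives have a fitted effect of over 55% in size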
In short: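 qHTS cytotoxicity: ATP-dependent luminescence (CellTiter-Glo, 30 min room temperature) read after 24 h compound exposure at 37 C of 2500 LYMP2-013 lymphoblastoid cells per well. Concentration-response fitted with Hill equation to give AC50.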

[11] = Cell Viability - LYMP2-023 (AID 975); details: LYMP2-023 lymphoblastoid cell viability; series mostly up to 92.2 µM;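 also: cellular ATP measured by luciferase luminescence as viability proxy; plate controls were DMSO only for no effect and 92 µM tetraoctylammonium bromide control for full effect; nearly all actives have a fitted effect of over 55% in size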
In short: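 Intracellular ATP, read by CellTiter-Glo luminescence, reports viability after 24 hr compound exposure at 37 C. 2500 lymphoblastoid cells/well (LYMP2-023) seeded 5 hr beforehand; Hill fits give AC50; positive control tetraoctylammonium bromide.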

[12] = Cell Viability - LYMP2-025 (AID 976); details: LYMP2-025 lymphoblastoid cell viability; series mostly up to 92.2 µM;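 also: plate controls were DMSO only for no effect and tetraoctylammonium bromide control for full effect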
In short: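 Cytotoxicity read as loss of intracellular ATP (luciferase luminescence) after 24 h compound treatment at 37 C. Uses LYMP2-025 lymphoblastoid cells in 1536-well format; Hill-equation modelling gives AC50; tetraoctylammonium bromide as positive control.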

[13] = Cell Viability - LYMP2-007 (AID 979); details: LYMP2-007 lymphoblastoid cell viability; series mostly up to 92.2 µM;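 also: cells exposed to compound for 24 h before reading; 0% = DMSO only and the negative end = 92 µM tetraoctylammonium bromide; nearly all actives have a fitted effect of over 60% in size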
In short: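 AC50 values come from Hill-equation fits of luminescent intracellular ATP (CellTiter-Glo, 30 min, room temperature) following 24 h compound exposure at 37 C. Cells: LYMP2-007 lymphoblastoid line, 2500 per well, in complete culture medium.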

[14] = Cell Viability - LYMP2-008 (AID 980); details: LYMP2-008 lymphoblastoid cell viability, qHTS; series mostly up to 92.2 µM; also: % is scaled to controls: 0 for no effect and ±100 for the full control effect; nearly all actives have a fitted effect of over 60% in size
In short: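 Cytotoxicity determined from ATP-dependent luciferase luminescence (CellTiter-Glo) following 24 h compound exposure of human lymphoblastoid LYMP2-008 cells at 37 C. Concentration-response data fitted to the Hill equation to give AC50.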

[15] = Cell Viability - LYMP2-014 (AID 983); details: LYMP2-014 lymphoblastoid cells, viability qHTS; series mostly up to 92.2 µM;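 also: plate controls were DMSO only for no effect and 92 µM tetraoctylammonium bromide for full effect; nearly all actives have a fitted effect of over 50% in size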
In short: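 Intracellular ATP loss, read by luciferase luminescence, measures acute cytotoxicity after 24 h compound exposure of lymphoblastoid LYMP2-014 cells (2500/well, 37 C). Concentration-response data fitted to the Hill equation for AC50.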

[16] = Cell Viability - LYMP2-016 (AID 984); details: LYMP2-016 lymphoblastoid cell viability, qHTS; series mostly up to 92.2 µM; also: % is scaled to controls: 0 for no effect and ±100 for the full control effect; nearly all actives have a fitted effect of over 55% in size
In short: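 Concentration-dependent ATP depletion measured in LYMP2-016 lymphoblastoid cells, 24 h, 37 C; luciferase-based luminescent detection; Hill-equation AC50.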

[17] = Cell Viability - LYMP2-018 (AID 985); details: LYMP2-018 lymphoblastoid cells, viability (qHTS); series mostly up to 92.2 µM;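 also: plate controls were DMSO only for no effect and tetraoctylammonium bromide at 92 µM for full effect; nearly all actives have a fitted effect of over 50% in size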
In short: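 Viability read as CellTiter-Glo luminescence (cellular ATP) after 24 hr compound exposure at 37 C of 2500 LYMP2-018 lymphoblastoid cells/well, pre-plated 5 hr. Hill-equation modelling gave AC50.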

[18] = Cell Viability - LYMP2-026 (AID 989); details: LYMP2-026 lymphoblastoid cell viability, qHTS; series mostly up to 92.2 µM; also: % is scaled to controls: 0 for no effect and ±100 for the full control effect; nearly all actives have a fitted effect of over 50% in size
In short: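 Cytotoxicity read as ATP-dependent luminescence (CellTiter-Glo, 30 min room temperature) after 24 h compound treatment at 37 C. LYMP2-026 lymphoblastoid line seeded at 2500 cells/well; AC50 derived by standard Hill equation.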

[19] = Cell Viability - LYMP1-002 - Assay at 40 hr (AID 994); details: LYMP1-002 lymphoblastoid cell viability; series mostly up to 92.2 µM;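 also: 0% = DMSO only and full inhibition = 92 µM tetraoctylammonium bromide; nearly all actives have a fitted effect of over 60% in size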
In short: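 Cytotoxicity was read as loss of cellular ATP (CellTiter-Glo luminescence) after 40 hr compound exposure at 37 C of 2500 LYMP1-002 lymphoblastoid cells per well. Concentration-response data were fitted with the standard Hill equation to give AC50.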

[20] = qHTS assay for cell viability of HEK293 cells (AID 743288); details: ATP luminescence (CellTiter-Glo), 18 h; max response: active compounds read low; also: nearly all actives have a fitted effect of over 50% in size; also: potency is read from the fitted curve at half-maximal effect; as to max response: % is scaled to controls: 0 for no effect and ±100 for the full control effect
In short: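 HEK293, 18 h, 37 C, ATP luminescence. Cells at 2,000/well were allowed at least 5 h to settle before dosing; CellTiter-Glo developed 30 min at RT.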

Cc1ccc(S(N)(=O)=O)cc1
inactive: Potency [1] > 92 µM | Potency [2] > 92 µM | Potency [3] | Potency [4] | Potency [5] | outcome [6] | Potency [7] | outcome [8] | Potency [9] | Potency [10] | Potency [11] | Potency [12] | Potency [13] | Potency [14] | Potency [15] | Potency [16] | Potency [17] | Potency [18] | Potency [19] | max response [20] -5.31% and -1.83%

Cc1c2ccccc2c(C)c2c1ccc1ccccc12
active: Potency [1] 13.8 µM | Potency [20] 44.7 µM
inactive: Potency [4] | Potency [5] | outcome [6] | Potency [7] | outcome [8] | Potency [9] | Potency [10] | Potency [11] | Potency [12] | Potency [13] | Potency [14] | Potency [15] | Potency [16] | Potency [17] | Potency [18] | max response [20] -28%

CCCCCCN
inactive: Potency [1] > 92 µM | Potency [2] > 92 µM | Potency [3] | Potency [4] | Potency [5] | outcome [6] | Potency [7] | outcome [8] | Potency [9] | Potency [10] | Potency [11] | Potency [12] | Potency [13] | Potency [14] | Potency [15] | Potency [16] | Potency [17] | Potency [18] | Potency [19] | max response [20] -3.69%

Nc1cnn([C@@H]2O[C@H](CO)[C@@H](O)[C@H]2O)c(=O)n1
inactive: Potency [1] > 92 µM | Potency [2] > 92 µM | Potency [3] | Potency [4] | Potency [5] | outcome [6] | Potency [7] | outcome [8] | Potency [9] | Potency [10] | Potency [11] | Potency [12] | Potency [13] | Potency [14] | Potency [15] | Potency [16] | Potency [17] | Potency [18] | Potency [19] | max response [20] 3.95%

Nc1ccc(N=Nc2ccccc2)c(N)c1
inactive: Potency [1] > 92 µM | Potency [2] > 92 µM | Potency [5] | Potency [7] | outcome [8] | Potency [9] | Potency [10] | Potency [11] | Potency [12] | Potency [13] | Potency [14] | Potency [15] | Potency [16] | Potency [17] | Potency [18] | Potency [19] | max response [20] -22.9%

Cc1ccccc1OCC1CO1 (centres undefined)
inactive: Potency [1] > 92 µM | Potency [2] > 92 µM | Potency [3] | Potency [4] | Potency [5] | outcome [6] | Potency [7] | outcome [8] | Potency [9] | Potency [10] | Potency [11] | Potency [12] | Potency [13] | Potency [14] | Potency [15] | Potency [16] | Potency [17] | Potency [18] | Potency [19] | max response [20] -12.7%

Brc1ccc(-c2ccccc2)cc1
inactive: Potency [1] > 92 µM | Potency [2] > 92 µM | Potency [3] | Potency [4] | Potency [5] | outcome [6] | Potency [7] | outcome [8] | Potency [9] | Potency [10] | Potency [11] | Potency [12] | Potency [13] | Potency [14] | Potency [15] | Potency [16] | Potency [17] | Potency [18] | Potency [19]
